In PubChem BioAssay (NCATS):
Records with an inconclusive call do not appear. A call without a number means that no potency is given here. Values without a mark were called inactive. Calls of active or inactive are those of the source. Unless noted, the call rests on the fitted dose curve; in most records, active means well fitted curve in the direction sought with a large enough effect; inconclusive means small, poorly fitted or top-dose-only effect, or another doubt; inactive means no such curve, though single readings can be large; an effect the other way counts as inactive or inconclusive.

Legend:
[1] = target: Calcium and integrin-binding protein 1 (Homo sapiens) (UniProt Q99828); assay: Primary qHTS for Identification of Calcium Integrin Binding Protein 1 (CIB1) Competitor (AID 1508620);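 further: GST tagged CIB1 binding a fluorescein labelled alphaIIb integrin peptide tracer; top concentration of the series differs between compounds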
Calcium and integrin-binding protein 1 (Homo sapiens), sequence (Q99828 whole entry, looked up): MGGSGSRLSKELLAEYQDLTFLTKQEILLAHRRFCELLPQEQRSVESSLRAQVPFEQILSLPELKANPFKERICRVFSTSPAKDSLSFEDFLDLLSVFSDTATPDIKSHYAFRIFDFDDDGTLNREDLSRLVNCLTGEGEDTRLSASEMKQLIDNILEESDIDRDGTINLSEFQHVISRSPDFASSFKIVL
In short: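 CIB1-GST (1 uM final) and compound incubated 15 min at room temperature before adding FITC-alphaIIb peptide tracer (100 nM final). Competition for binding read by fluorescence polarization (ex 480, em 540) after another 15 min at room temperature.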

[2] = target: Cytochrome P450 2D6 (Homo sapiens) (UniProt P10635); assay: Cytochrome P450 family 2 subfamily D member 6 (CYP2D6) small molecule antagonists: luciferase biochemical (cell-free) qHTS assay (AID 1645840; active means well fitted curve in the direction sought with a large enough effect in the repeat runs; an effect the other way counts as inactive or inconclusive; further: nearly all actives have a fitted effect of over 55% in size; further: potency means the concentration at half of the fitted maximal effect; on activity change, negative = inhibition: series mostly up to about 57 µM)
Cytochrome P450 2D6 (Homo sapiens), sequence (P10635 whole entry, looked up): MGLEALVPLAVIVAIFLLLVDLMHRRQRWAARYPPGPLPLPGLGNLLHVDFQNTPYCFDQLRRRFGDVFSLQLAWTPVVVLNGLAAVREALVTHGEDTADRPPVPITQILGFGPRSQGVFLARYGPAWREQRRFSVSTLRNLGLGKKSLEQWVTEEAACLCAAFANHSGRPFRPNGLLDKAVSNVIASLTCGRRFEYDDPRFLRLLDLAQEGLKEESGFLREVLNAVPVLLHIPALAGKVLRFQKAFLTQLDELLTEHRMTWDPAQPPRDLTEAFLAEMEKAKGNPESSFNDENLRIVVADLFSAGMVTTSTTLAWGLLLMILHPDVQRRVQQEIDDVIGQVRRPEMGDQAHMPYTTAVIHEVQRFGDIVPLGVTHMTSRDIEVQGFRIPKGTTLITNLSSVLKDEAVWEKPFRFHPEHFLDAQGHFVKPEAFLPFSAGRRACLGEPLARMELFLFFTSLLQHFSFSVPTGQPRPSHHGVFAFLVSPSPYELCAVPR
In short: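 P450-Glo luminescent screen: recombinant CYP2D6 enzyme–proluciferin substrate mix preincubated with compound 10 min at room temperature, then NADPH regeneration added for 1 h at room temperature. Detection reagent added for 20 min; luciferin light read as relative luminescence units.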

[3] = target: Cytochrome P450 2C9 (Homo sapiens) (UniProt P11712); assay: Cytochrome P450 family 2 subfamily C member 9 (CYP2C9) small molecule antagonists: luciferase biochemical (cell-free) qHTS assay (AID 1645842; active means well fitted curve in the direction sought with a large enough effect in the repeat runs; an effect the other way counts as inactive or inconclusive; further: nearly all actives have a fitted effect of over 55% in size; further: potency means the concentration at half of the fitted maximal effect; on activity change, negative = inhibition: series mostly up to about 57 µM)
Cytochrome P450 2C9 (Homo sapiens), sequence (P11712 whole entry, looked up): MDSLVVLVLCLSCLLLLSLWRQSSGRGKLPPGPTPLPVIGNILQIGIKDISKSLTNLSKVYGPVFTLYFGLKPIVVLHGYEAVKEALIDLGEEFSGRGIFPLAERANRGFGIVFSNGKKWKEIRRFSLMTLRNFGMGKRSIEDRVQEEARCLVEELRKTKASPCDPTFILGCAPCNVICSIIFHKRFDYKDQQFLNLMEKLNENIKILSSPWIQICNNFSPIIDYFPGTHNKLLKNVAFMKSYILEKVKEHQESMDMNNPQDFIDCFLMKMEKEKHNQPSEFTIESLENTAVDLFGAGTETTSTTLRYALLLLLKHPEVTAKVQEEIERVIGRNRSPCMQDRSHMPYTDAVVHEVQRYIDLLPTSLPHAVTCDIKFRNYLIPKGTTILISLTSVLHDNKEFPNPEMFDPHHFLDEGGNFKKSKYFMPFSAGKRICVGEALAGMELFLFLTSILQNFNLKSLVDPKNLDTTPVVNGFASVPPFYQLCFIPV
In short: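 Luminescence, after 20 min with luciferin detection reagent, reflected CYP2C9 turnover during a 1 h NADPH-driven reaction at 37C. Enzyme-substrate mix contained 0.4% bovine serum albumin and was preincubated with compound 10 min at room temperature.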

[4] = Primary qHTS for inhibitors of nuclear receptor binding SET domain protein 2 (NSD2) in an isogenic RCH-ACV NSD2 p.E1099K mutant (9B) (AID 1645876); further: nearly all actives have a fitted effect of over 70% in size; further: potency means the concentration at half of the fitted maximal effect
[5] = Primary qHTS for inhibitors of nuclear receptor binding SET domain protein 2 (NSD2) in an RCH-ACV wild type WT cells (2C) (AID 1645877); further: nearly all actives have a fitted effect of over 70% in size; further: potency means the concentration at half of the fitted maximal effect

**Q.** For `C=C(C)[C@@H]1CC[C@]2(C(=O)O)CC[C@]3(C)[C@H](CCC4[C@@]5(C)CCC(=O)C(C)(C)C5C(O)C[C@]43C)C12` (stereo partly specified), which Potency [1] is on record?
**A.** inactive

**Q.** What does the source list for `CN[C@H](CNC(=O)N1CCC[C@@H]([C@@H](OCCNC(=O)OC)c2cccc(Cl)c2)C1)C[C@H]1CCCOC1`?
**A.** Potency [1]: inactive; Potency [2]: 19 µM (active); Potency [3]: inactive; Potency [4]: inactive; Potency [5]: inactive

**Q.** Which activity change, negative = inhibition [1] does the source give for `CC1OC(O[C@@H]2[C@H](O)[C@@H](OC3OC(CO)C(O)C(O)C3O)[C@H](OC(=O)[C@]34CCC(C)(C)C[C@H]3C3=CCC5[C@@]6(C)CC[C@H](O[C@@H]7O[C@H](C(=O)O)[C@@H](O)[C@H](O[C@@H]8OC[C@@H](O)[C@H](O)[C@H]8O)[C@H]7O[C@@H]7O[C@H](CO)[C@H](O)[C@H](O)[C@H]7O)[C@@](C)(C=O)C6CC[C@@]5(C)[C@]3(C)C[C@H]4O)O[C@@H]2C)C(O)C(O)C1OC1OCC(O)C(O)C1O` (stereo partly specified) here?
**A.** -2.12% [at 12.4 µM]

**Q.** For `COC(=O)C(CC1CCCC1)c1ccc(S(C)(=O)=O)cc1` (stereo unspecified), which Potency [1] is on record?
**A.** inactive

**Q.** And the Potency [2]?
**A.** 12 µM (active)

**Q.** And the Potency [3]?
**A.** 4.77 µM (active)

**Q.** What about the Potency [4] of the same molecule?
**A.** inactive

**Q.** And the Potency [5]?
**A.** inactive

**Q.** For `CC(=O)OC1C(CO)OC(O[C@H]2[C@H](OC(=O)[C@]34CCC(C)(C)C[C@H]3C3=CCC5[C@@]6(C)CC[C@H](O[C@@H]7O[C@H](C(=O)O)[C@@H](O)[C@H](O[C@@H]8OC[C@@H](O)[C@H](O)[C@H]8O)[C@H]7O[C@@H]7O[C@H](CO)[C@H](O)[C@H](O)[C@H]7O)[C@@](C)(C=O)C6CC[C@@]5(C)[C@]3(C)C[C@H]4O)O[C@H](C)[C@H](OC3OC(C)C(OC4OCC(O)C(O)C4O)C(O)C3O)[C@@H]2O)C(O)C1O` (stereo partly specified), which activity change, negative = inhibition [1] is on record?
**A.** 4.08% [at 12.4 µM]

**Q.** For `Cc1ccc(COC(=O)N2CC[C@@H](CNc3ncccn3)[C@@H](F)C2)cc1`, which Potency [1] is on record?
**A.** inactive

**Q.** And the Potency [2]?
**A.** 16.9 µM (active)

**Q.** What about the Potency [3] of the same molecule?
**A.** 13.5 µM (active)

**Q.** What does the source list for `CC(=O)NCC1CN(c2ccc(-c3ccc(CNCc4cn[nH]n4)cc3)c(F)c2)C(=O)O1` (stereo unspecified)?
**A.** Potency [1]: inactive; Potency [2]: inactive; Potency [3]: 15.1 µM (active)

**Q.** Which Potency [1] does the source give for `Oc1ccccc1-c1cc(-c2ccccc2F)[nH]n1` here?
**A.** inactive

**Q.** And the Potency [2]?
**A.** inactive

**Q.** What about the Potency [3] of the same molecule?
**A.** 13.5 µM (active)

**Q.** For `CC[C@@H]1C(=O)O[C@]23C=C[C@@H]4C(C(=O)OC)=CO[C@H](O[C@@H]12)[C@@H]43`, which Potency [1] is on record?
**A.** inactive

**Q.** Which results are given for `CCCNCCOc1ccc(NC(=O)c2c[nH]c3c2C(=O)CCC3)cc1F`?
**A.** Potency [1]: inactive; Potency [2]: inactive; Potency [3]: inactive

**Q.** Which Potency [1] does the source give for `N[C@@H](CC(=O)Nc1ccc(Oc2cc(F)c(F)cc2Br)cc1)C(=O)O` here?
**A.** inactive

**Q.** What about the Potency [2] of the same molecule?
**A.** inactive

**Q.** Which Potency [1] does the source give for `O=C(OC(C(F)(F)F)C(F)(F)F)N1CCN(Cc2cccc(Oc3ccccc3)c2)CC1` here?
**A.** inactive

**Q.** What about the Potency [2] of the same molecule?
**A.** 1.51 µM (active)

**Q.** Which Potency [1] does the source give for `C/C=C(\C)C(=O)OC1C(C)C2(O)C3C=C(C)C(=O)C3CC(CO)=CC2C2C(C)(C)C12OC(C)=O` (stereo unspecified) here?
**A.** inactive

**Q.** What does the source list for `c1ccc2c(Nc3nnc(-c4ccncc4)s3)cccc2c1`?
**A.** Potency [1]: inactive; Potency [2]: inactive; Potency [3]: 6.01 µM (active); Potency [4]: inactive; Potency [5]: inactive

**Q.** For `N[C@@H](CCNCc1ccc(Cl)cc1)C(=O)N1CCCCC1`, which Potency [1] is on record?
**A.** inactive

**Q.** And the Potency [2]?
**A.** 10.7 µM (active)

**Q.** What about the Potency [3] of the same molecule?
**A.** inactive

**Q.** And the Potency [4]?
**A.** inactive

**Q.** What about the Potency [5] of the same molecule?
**A.** inactive

**Q.** Which results are given for `Cc1cc(-c2nncc3c(C(C)(C)C)c(OCc4ncnn4C)nn23)no1`?
**A.** Potency [1]: inactive; Potency [2]: inactive; Potency [3]: 3.01 µM (active); Potency [4]: inactive; Potency [5]: inactive

**Q.** What does the source list for `COc1cccc(OC)c1-c1nc(C(=O)N[C@@H](CC(C)C)C(=O)O)cn1-c1ccnc2cc(Cl)ccc12`?
**A.** Potency [1]: inactive; Potency [2]: inactive; Potency [3]: inactive; Potency [4]: inactive; Potency [5]: inactive

**Q.** For `O=C(O)CC1CCC(c2ccc(NC(=O)c3nnc(Nc4ccc(F)c(F)c4)o3)cc2)CC1` (stereo unspecified), which Potency [1] is on record?
**A.** inactive

**Q.** What about the Potency [2] of the same molecule?
**A.** inactive

**Q.** What about the Potency [3] of the same molecule?
**A.** inactive

**Q.** And the Potency [4]?
**A.** inactive

**Q.** What about the Potency [5] of the same molecule?
**A.** inactive

**Q.** Which results are given for `Cc1nc2cc(-c3cc(F)cc(C#N)c3)ccc2s1`?
**A.** Potency [1]: inactive; Potency [2]: inactive; Potency [3]: 10.7 µM (active); Potency [4]: inactive; Potency [5]: inactive

**Q.** With `Cc1oc(S(=O)(=O)N2CCCCC2)cc1NC(=O)Nc1ccccc1` as the molecule, how does the Potency [1] read?
**A.** inactive

**Q.** What about the Potency [2] of the same molecule?
**A.** 12 µM (active)

**Q.** And the Potency [3]?
**A.** 6.01 µM (active)

**Q.** What about the Potency [4] of the same molecule?
**A.** inactive

**Q.** And the Potency [5]?
**A.** inactive

**Q.** With `Cn1cc(CCn2cnc(-c3cnn(C)c3)c2-c2ccc(C#N)cc2)cn1` as the molecule, how does the Potency [1] read?
**A.** inactive

**Q.** And the Potency [2]?
**A.** inactive

**Q.** And the Potency [3]?
**A.** inactive

**Q.** And the Potency [4]?
**A.** inactive

**Q.** What about the Potency [5] of the same molecule?
**A.** inactive

**Q.** What does the source list for `Cn1c2ccc(NC(=O)c3ccccc3)cc2c(=O)n2nc(C(=O)O)cc12`?
**A.** Potency [1]: inactive; Potency [2]: inactive; Potency [3]: inactive; Potency [4]: inactive; Potency [5]: inactive

**Q.** With `CCCC(C(=O)O)c1c(C)nc2ccc(Cl)cc2c1-c1ccccc1` (stereo unspecified) as the molecule, how does the Potency [1] read?
**A.** inactive

**Q.** What about the Potency [2] of the same molecule?
**A.** inactive

**Q.** What about the Potency [3] of the same molecule?
**A.** 21.3 µM (active)

**Q.** What about the Potency [4] of the same molecule?
**A.** inactive

**Q.** What about the Potency [5] of the same molecule?
**A.** inactive

**Q.** Which results are given for `CCCN1CCC[C@@H](c2cccc(S(C)(=O)=O)c2)C1`?
**A.** Potency [1]: inactive; Potency [2]: 15.1 µM (active); Potency [3]: inactive; Potency [4]: inactive; Potency [5]: inactive

**Q.** Which Potency [1] does the source give for `Cc1cccc(NC(=O)CN2CCC(c3ccccn3)CC2)c1` here?
**A.** inactive

**Q.** And the Potency [2]?
**A.** 13.5 µM (active)

**Q.** And the Potency [3]?
**A.** 3.38 µM (active)

**Q.** And the Potency [4]?
**A.** inactive

**Q.** What about the Potency [5] of the same molecule?
**A.** inactive

**Q.** Which Potency [1] does the source give for `N#Cc1cc(-c2n[nH]c(-c3ccncc3)n2)ccn1` here?
**A.** inactive

**Q.** What about the Potency [2] of the same molecule?
**A.** inactive

**Q.** And the Potency [3]?
**A.** 1.51 µM (active)

**Q.** And the Potency [4]?
**A.** inactive

**Q.** What about the Potency [5] of the same molecule?
**A.** inactive

**Q.** Which results are given for `CCOC(=O)C(CCc1ccccc1)NC1CCCN2CCCC(C(=O)O)N2C1=O` (stereo unspecified)?
**A.** Potency [1]: inactive; Potency [2]: inactive; Potency [3]: inactive; Potency [4]: inactive; Potency [5]: inactive

**Q.** With `Cc1ccccc1-c1cc(N2CCN(C)CC2)ncc1N(C)C(=O)C(C)(C)c1cc(C(F)(F)F)cc(C(F)(F)F)c1` as the molecule, how does the Potency [1] read?
**A.** inactive

**Q.** And the Potency [2]?
**A.** 15.1 µM (active)

**Q.** What about the Potency [3] of the same molecule?
**A.** 16.9 µM (active)

**Q.** What about the Potency [4] of the same molecule?
**A.** inactive

**Q.** What about the Potency [5] of the same molecule?
**A.** inactive

**Q.** Which Potency [1] does the source give for `COC(=O)[C@H](Cc1cccc(C(=N)N)c1)[C@@H](C)NC(=O)c1ccc(-c2cc[n+]([O-])cc2)cc1` here?
**A.** inactive

**Q.** What about the Potency [2] of the same molecule?
**A.** inactive

**Q.** What about the Potency [3] of the same molecule?
**A.** inactive

**Q.** What about the Potency [4] of the same molecule?
**A.** inactive

**Q.** And the Potency [5]?
**A.** inactive

**Q.** With `Nc1ncnc2c1c(COc1cccc(Cl)c1)nn2C1CCOCC1` as the molecule, how does the Potency [1] read?
**A.** inactive

**Q.** What about the Potency [2] of the same molecule?
**A.** inactive

**Q.** What about the Potency [3] of the same molecule?
**A.** 12 µM (active)

**Q.** And the Potency [4]?
**A.** 14.8 µM (active)

**Q.** What about the Potency [5] of the same molecule?
**A.** 16.6 µM (active)
